Screening data as filed in PubChem.
TRPML1 ag: agonists of human TRPML1 channel. Q9GZU1. TRPML1-expressing cells, Ca2+ dye fluorescence, FDSS. activation, % (test concentration not listed). 410,000 tested, 0.12% active; in the data active means activation above about 50%; further: 0% is about no effect
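Tet-induced TRPML1-DL cells, 1,500 per well, cultured overnight, were loaded with a no-wash Ca2+ dye for 45–90 min. Calcium fluorescence was recorded on the FDSS for 110 s after compound addition, before the EC80 agonist (4 uM 54-4) was added.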
KCNH2 3.1 inh: KCNH2 3.1 (human) potassium channel inhibition | U2OS KCNH2 3.1, thallium flux FluxOr; stronger effect = lower value | activity change, % (tested at about 1.8 µM) | 340,000 tested, 0.95% active;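 active means maximum activity change below -70%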;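 further: thallium influx rate constant from kinetic fluorescence after stimulation buffer; on the % scale 0 is the no-effect control and ±100 the full control effect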
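Normalized rate constant (relative to positive and negative DMSO controls) derived from a 2 min kinetic fluorescence read after stimulation; U2OS cells expressing the 3.1 isoform via virus at 1.77 x 10^8 /mL.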
TRPML1 inh: human mucolipin-1 channel inhibition; TRPML1-inducible cells, Ca2+ dye fluorescence, FDSS; stronger effect = lower value; inhibition of EC80 agonist-evoked calcium signal; activity change, negative = inhibition, % (no concentration beside the values); 390,000 tested, 0.02% active; AID 624415; in the data active means activity change below about -50%;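 further: stimulus is agonist 54-4 at its EC80 concentration; on the % scale 0 is the no-effect control and ±100 the full control effect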
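Calcium fluorescence in TRPML1-DL cells induced overnight with Tet: a 110 s read after compound pin addition, then a 110 s antagonist read after challenge with 54-4 at 4 uM final (EC80).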
TSG101-PTAP inh: blocks PTAP/TSG101 interaction to inhibit HIV-1 budding. Q99816. Fluorescence polarization, FITC-PTAP peptide / Tsg101 binding. 340,000 tested, under 10 active. Potency, µM (top dose mostly 115 µM), without a hit: top-dose activity change, negative = inhibition, hits mostly inhibitors. AID 493005; active means well fitted inhibition curve with a large enough effect in the main read-out, with a control signal flat, not every such curve was filed as active; further: potency means the concentration at half of the fitted maximal effect; % of control where 0% means no effect
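Fluorescence polarization binding of Tsg101 binding domain (10 uM final) to FITC-labeled PTAP peptide (50 nM final) in HEPES pH 7.5 buffer with NaCl, Tween 20, EDTA, TCEP. Compounds added before peptide; binding 20 min at RT.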
hERG WT inh: inhibitors of human wildtype KCNH2 potassium channel | 340,000 tested, 0.37% active | U2OS, BacMam KCNH2, thallium flux FluxOr; stronger effect = lower value | Q12809 | activity change, % at 1.84 µM;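 active means maximum activity change below -70%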; further: on the % scale 0 is the no-effect control and ±100 the full control effect
Target sequence (Q12809 whole entry, looked up): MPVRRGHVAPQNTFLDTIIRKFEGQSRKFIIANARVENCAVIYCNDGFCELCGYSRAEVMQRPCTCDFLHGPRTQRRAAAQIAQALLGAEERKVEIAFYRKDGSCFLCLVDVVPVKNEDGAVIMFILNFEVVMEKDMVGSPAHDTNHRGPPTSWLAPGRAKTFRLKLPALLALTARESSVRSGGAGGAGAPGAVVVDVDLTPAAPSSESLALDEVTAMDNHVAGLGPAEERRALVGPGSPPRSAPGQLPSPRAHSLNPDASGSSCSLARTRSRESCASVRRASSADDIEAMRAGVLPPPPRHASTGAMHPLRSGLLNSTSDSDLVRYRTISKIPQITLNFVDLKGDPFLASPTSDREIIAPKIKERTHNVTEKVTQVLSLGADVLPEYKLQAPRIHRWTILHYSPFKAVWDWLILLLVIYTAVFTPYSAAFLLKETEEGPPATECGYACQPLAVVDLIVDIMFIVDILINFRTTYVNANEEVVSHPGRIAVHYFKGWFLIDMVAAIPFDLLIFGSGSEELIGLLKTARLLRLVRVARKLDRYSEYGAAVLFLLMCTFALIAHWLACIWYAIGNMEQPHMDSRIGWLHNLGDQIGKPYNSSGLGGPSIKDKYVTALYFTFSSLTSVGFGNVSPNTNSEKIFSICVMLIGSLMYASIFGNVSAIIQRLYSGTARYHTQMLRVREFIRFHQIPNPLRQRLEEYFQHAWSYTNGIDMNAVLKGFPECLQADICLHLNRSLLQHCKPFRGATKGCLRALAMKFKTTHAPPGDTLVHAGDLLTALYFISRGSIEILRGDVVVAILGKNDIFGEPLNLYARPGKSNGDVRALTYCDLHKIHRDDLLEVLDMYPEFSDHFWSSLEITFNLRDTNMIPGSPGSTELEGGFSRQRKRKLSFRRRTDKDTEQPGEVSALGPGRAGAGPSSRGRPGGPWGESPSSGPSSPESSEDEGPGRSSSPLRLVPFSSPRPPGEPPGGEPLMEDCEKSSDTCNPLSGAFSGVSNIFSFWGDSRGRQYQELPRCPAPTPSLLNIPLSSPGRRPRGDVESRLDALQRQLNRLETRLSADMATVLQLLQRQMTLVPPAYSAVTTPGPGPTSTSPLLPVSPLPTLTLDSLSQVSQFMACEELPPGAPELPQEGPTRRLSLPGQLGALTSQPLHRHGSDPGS
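U2OS cells were transduced with wild-type KCNH2 virus (2.03 x 10^8 / mL) for 4 h at room temperature, then cultured overnight at 37 C. Thallium flux was read with FluxOr dye. Rate constants were normalized to DMSO controls.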
Glioma ERSR ind: induces the endoplasmic reticulum stress response in human glioma cells. Potency, µM, inactives show top-dose activation, actives largely listed as activators. U87-MG GRP78 promoter luciferase reporter, 16 h. AID 602332. 420,000 tested, 0.02% active; active means well fitted activation curve with a large enough effect; further: potency means the concentration at half of the fitted maximal effect; series mostly up to about 76 µM; % of control where 0% means no effect; nearly all actives have a fitted effect of over 35% in size
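Stably transfected U87-MG human glioma cells carrying a GRP78-based luminescent sensor were seeded at 1000 cells/well, pin-dosed with compounds and incubated 16 h. Luciferase reagent was then added, and end-point luminescence was read after 10 min at room temperature.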
* = called active by the depositor. Hits are enriched below; roughly 1% of the tested compounds scored in any of these assays.

`O=S(=O)(Cc1ccccc1Cl)c1ncn[nH]1` gave TRPML1 ag 0, KCNH2 3.1 inh -156*, TRPML1 inh 88, TSG101-PTAP inh -4%, hERG WT inh -130* and Glioma ERSR ind -5%.
For CC(=O)N[C@@H](C)C(=O)NCC1Cc2cc(C)cc(-c3cnccn3)c2O1 (stereo partly drawn) the results were Glioma ERSR ind -2%.
CCOc1cc(CNCCc2ccc(S(N)(=O)=O)cc2)ccc1OCc1ccc(Cl)cc1 was read as TRPML1 ag 0, KCNH2 3.1 inh -1, TRPML1 inh -21, TSG101-PTAP inh -4%, hERG WT inh 7 and Glioma ERSR ind -14%.
Screening O=C(CN1CCCCCC1)NN(Cc1ccccc1)c1ccccc1 returned TRPML1 ag 2, KCNH2 3.1 inh -95*, TRPML1 inh 9, TSG101-PTAP inh 1%, hERG WT inh -45 and Glioma ERSR ind -2%.
For Cc1ccc(C(=O)COC(=O)CNC(=O)CNC(=O)c2ccc(C)cc2)cc1 the results were TRPML1 ag 0, KCNH2 3.1 inh -85*, TRPML1 inh -10, TSG101-PTAP inh 0%, hERG WT inh -1 and Glioma ERSR ind 0%.
For CCOC(=O)n1cc(-c2cnc(CNC(=O)C(C)(c3ccccc3)c3ccccc3)o2)c2ccccc21 the results were TRPML1 ag -1, KCNH2 3.1 inh -73*, TRPML1 inh 20, TSG101-PTAP inh -6%, hERG WT inh -40 and Glioma ERSR ind -4%.
`Cc1[nH]c2ccc(C(=O)NCCCN3CCCC3)cc2c1C` gave TRPML1 ag 1, KCNH2 3.1 inh 5, TRPML1 inh 5, TSG101-PTAP inh -3%, hERG WT inh 7 and Glioma ERSR ind 4%.
COc1ccc(CNC(=O)CN2C(=O)NC3(CCCc4sccc43)C2=O)cc1OC (stereo not drawn) was read as TRPML1 ag 0, KCNH2 3.1 inh 3, TRPML1 inh 3, TSG101-PTAP inh -15%, hERG WT inh 2 and Glioma ERSR ind -4%.
Cc1ccc(C(=O)N/C(=C\c2ccc(F)cc2)C(=O)NCCCn2ccnc2)cc1 was read as TRPML1 ag 2, KCNH2 3.1 inh -114*, TRPML1 inh 18, TSG101-PTAP inh -3%, hERG WT inh -95* and Glioma ERSR ind -6%.
Cc1cc(C)n(-c2cccc(C(=O)NCC3Cc4cccc(-c5ccccn5)c4O3)c2)n1 (stereo not drawn) was read as Glioma ERSR ind -3%.
For CN(C)c1ccc(N2C(=NC(=O)CCC3CCCC3)SC3CS(=O)(=O)CC32)cc1 (stereo not drawn) the results were TRPML1 ag 0, KCNH2 3.1 inh -1, TRPML1 inh -10, TSG101-PTAP inh -3%, hERG WT inh -281* and Glioma ERSR ind 1%.
For c1ccc(-n2nnnc2Sc2n[nH]c(-c3ccncc3)n2)cc1 the results were TRPML1 ag 0, KCNH2 3.1 inh -189*, TRPML1 inh 41, TSG101-PTAP inh 2%, hERG WT inh -200* and Glioma ERSR ind -2%.
Screening COc1cccc(C(=O)NC(C)C(c2cccs2)N2CCN(C)CC2)c1 (stereo not drawn) returned TRPML1 ag 1, KCNH2 3.1 inh -72*, TRPML1 inh 1, TSG101-PTAP inh -2%, hERG WT inh -5 and Glioma ERSR ind -1%.
`O=C(Nc1cccc([N+](=O)[O-])c1)N1CCN(c2ccccc2)CC1` gave TRPML1 ag -1, KCNH2 3.1 inh 0, TRPML1 inh 13, TSG101-PTAP inh -6%, hERG WT inh -5 and Glioma ERSR ind 3%.
O=C1NC(=O)C(Cc2ccccc2F)(C2CCN(Cc3cccn3-c3cccnc3)CC2)N1 (stereo not drawn) was read as Glioma ERSR ind -7%.
Screening CS(=O)(=O)c1ccc(-c2ccc3c(c2)CC(CNC(=O)C2(N4CCOCC4)CCCCC2)O3)cc1 (stereo not drawn) returned Glioma ERSR ind -2%.
